# Compound activity from PubChem BioAssay.
# Pf Dd2 inh: blocks in vitro growth of P. falciparum Dd2; Potency, µM (doses to about 28.9 µM), most hits filed as inhibitors; P. falciparum Dd2 growth, SYBR Green, 72 h; 120,000 tested, 4.3% active; active = well fitted inhibition curve with a large enough effect; note: nearly all actives have a fitted effect of over 65% in size
#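 Infected erythrocytes (Dd2, 0.3% parasitemia, 2.5% hematocrit final) are added to compound in RPMI-1640/Albumax II medium, grown 72 h at 37C in low oxygen, then lysed with saponin/Triton-X containing SYBR Green and read by fluorescence.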
# Numbers stand for hits; i = inactive; [ ] = dose if it differs, or a comment. Many of the other results were omitted from the sample, so hits are more common in it than they were.
SMILES,Pf Dd2 inh
FC(F)(F)C1CN(c2ccc3cc(Cl)ccc3n2)CCO1 (stereo not drawn),i
CC(C)N[C@@H](Cn1ccc(=O)[nH]c1=O)C(=O)O,i
O=C1CC2(CCN(C(=O)c3ccc(CSc4ccccc4)o3)C2)C(=O)N1 (stereo not drawn),i
Cc1ccc(C(=O)N2CCc3sc(C(=O)NCc4cccc(F)c4)cc3C2)cc1,i
O=C(c1nccc2ccccc12)N1CCc2c(nc(-c3ccc(F)cc3)[nH]c2=O)C1,i
COc1cccc(CNC(=O)[C@@H]2C[C@@H](O)CN2C2CCN(C(=O)c3sccc3C)CC2)c1,i
Cc1ccc(NC(=O)Cn2cc(C(=O)c3ccco3)c3ccccc32)c(C)c1,i
COc1ccc(N2CCN(CCCNC(=O)c3cc(Nc4ccc(OC)cc4OC)nc4ccccc34)CC2)cc1,i
COc1ccc(-c2nn(-c3ccccc3)cc2CN2CCN(C)CC2)c(F)c1,10µM
CC1(c2ccccc2)N(Cc2cccnc2)C(=O)OC12CCN(C(=O)Cc1cccc(F)c1)CC2 (stereo not drawn),i
COc1ccc2c(CNCCc3ccco3)c(C(=O)O)n(Cc3ccc(C)cc3)c2c1,i
CCC(=O)N1CCCCCC1c1nnc(-c2ccccc2)o1 (stereo not drawn),i
COc1ccc(NC(=O)NC[C@H]2Cn3cc(-c4ccc(C)cc4)nc3CO2)cc1,2.5µM
COc1ccc(CNC(=O)[C@@H]2Cc3nc[nH]c3CN2Cc2ccc(CO)o2)cc1,i
CCCOC(=O)N1CCC2(CC1)CC(c1ccccc1)C(=O)N(C)C2 (stereo not drawn),i
O=C(Cc1ccccc1Cl)N1CCC(Cc2nc(-c3ccc(F)cc3)no2)CC1,i
CS(=O)(=O)Nc1ccc(C2(C(=O)NCc3ccc4c(c3)OCO4)CCCCC2)cc1,i
CCCCNC(=O)Cc1csc2nc(C)c(-c3cc(C)n(-c4ccc(C)cc4)n3)c(=O)n12,i
COCCNc1nc(N)nc2c1CCN(C(=O)c1cscn1)CC2,i
COc1cccc(CNC(=O)C2CN(c3cccc(Cl)c3)C(=O)N2)c1 (stereo not drawn),i
O=C(CN1C(=O)NC2(CCOCC2)C1=O)Nc1ccccc1F,i
c1ccc(CC2=NOC3(CCCN(Cc4ccns4)C3)C2)cc1 (stereo not drawn),6.3µM
Cc1cccc(CN2CCCOCCNC(=O)[C@@H]3CCCC[C@@H]32)c1,i
Cc1cnn(CCC(=O)N[C@@H]2CN(Cc3ccccn3)C[C@H]2CN(C)C)c1,i
O=C(c1ccc(Cl)nc1)N1CCC2(CC1)CC(Cc1ccccc1)=NO2,i
SMILES,Pf Dd2 inh
Cc1ccccc1-c1nc2cnccn2c1NCCC(=O)NC1CCCCC1,i
COc1ccccc1Cn1cc(C(=O)c2ccc(F)cc2)c(=O)c2cc3c(cc21)OCO3,i
COc1ccc(NC(=O)c2c(NC(=O)c3ccncc3)sc3c2CCC(C(C)(C)C)C3)cc1 (stereo not drawn),i
C[S+](=O)([O-])c1ccc(-c2nccc3c(=O)cc(-c4cccnc4)oc23)cc1,i
CC(C)N[C@@H]1CC[C@@H]1NC(=O)c1cc2c(C(F)(F)F)nn(C)c2s1,i
CN1C(=O)C(CC(=O)N2CCCC2)Sc2ncccc21 (stereo not drawn),i
CN1CCNc2nc(COc3ccccc3OC(F)(F)F)n(Cc3ccccc3)c2C1=O,i
COc1ccc(-c2nn(C)c3sc(C(=O)Nc4cc(OC)c(OC)c(OC)c4)cc23)cc1OC,11.2µM
CCCCCN1C(C(=O)c2ccccc2)=C(NC(C)=O)c2ccccc2S1(=O)=O,i
CC(C)CC(=O)NC1CCCc2c1[nH]c1c(Cl)cccc21 (stereo not drawn),i
COc1ccc(NC(=O)c2ccco2)cc1NC(=O)COc1ccc(C)cc1C,2.82µM
c1ccc(CN2CCCC3(CC(c4ccccn4)=NO3)C2)cc1 (stereo not drawn),i
Cc1ccc(-c2n[nH]c3c2C(c2ccccc2Cl)N(c2ccc(C(=O)O)cc2)C3=O)cc1 (stereo not drawn),i
COc1ccc(CC(=O)N2CCC(Cc3nc(-c4ccc(OC)cc4)no3)CC2)cc1,i
CN1C(=O)C(c2ccccc2)CC12CCN(C(=O)C1(C(N)=O)CC1)CC2 (stereo not drawn),i
CCc1ccc(-c2nn(CC(=O)NCc3ccccc3)c3c2cnc2ccc(F)cc23)cc1,i
CN(C)c1cccc(C(=O)Nc2cccc(-c3nnc4n3CCCC4)c2)c1,4.47µM
Cc1cc(C)cc(Oc2nc3c(C)cccn3c(=O)c2/C=C(\C#N)c2nc3ccccc3s2)c1,0.891µM
CCOC(=O)c1ccc(NC(=O)c2c(NCc3ccc(OC)c(OC)c3OC)sc3c2CCC(C)C3)cc1 (stereo not drawn),10µM
COc1ccc(C2CC(=O)N(CC(=O)Nc3cc(C)ccc3C)c3ccccc3S2)cc1 (stereo not drawn),i
CCCCC(Sc1nc2cc3c(cc2c(=O)n1CCCC(=O)NCc1ccc(OC)cc1)OCO3)C(=O)OCC (stereo not drawn),7.9µM
COCc1noc([C@@H]2CN(C(=O)CC3CCCC3)C[C@H]2CO)n1,i
O=C(c1ccc2c(c1)N(Cc1ccccc1)C(=O)c1ccccc1S2(=O)=O)N1CCN(Cc2ccccc2)CC1,8.9µM
CN(C)Cc1cc(C[C@@H]2C[C@H](NCc3ccc(F)cc3)C2(C)C)no1,3.2µM
CCN(CC)CCN(C(=O)c1ccco1)c1nc2ccc(Cl)cc2s1,i
SMILES,Pf Dd2 inh
CCN1C(=O)c2ccccc2S(=O)c2ccc(C(=O)NCc3ccc(C)cc3)cc21 (stereo not drawn),i
CCCCN(CCCC)CC(O)Cn1cc(/C=C/C(=O)c2ccccc2)c2ccccc21 (stereo not drawn),0.89µM
CC(=O)N1Cc2ccccc2NC(=O)C12CCNC2 (stereo not drawn),i
CC[C@@H]1[C@H](NC(=O)C2(c3ccc(S(C)(=O)=O)cc3)CCC2)[C@@H]2CCO[C@H]12,i
c1ccc(-c2cnc3n[nH]c(-c4ccc5c(c4)OCO5)c3n2)cc1,i
COc1cc(=O)n2c(c1C(=O)Nc1cccc(C)c1C)CCCC2,i
Cc1ccc(CN2CCSc3ccc(C(=O)NCc4ccc(OC(C)C)cc4)cc32)cc1,i
COC(=O)c1ccc2nc(C[C@@H]3C[C@@H](C(C)C)[C@H](CNCc4ccccc4O)C=C3C)[nH]c2c1,i
COCCNc1nc2cc(C(=O)N[C@@H]3CC[C@@H](N)C3)ccc2n1C,i
O=C(N1CCOCC1)N1CCn2c(nnc2-c2cncc(Br)c2)C1,i
Cc1ccc(C)c(CSc2ccc3nnc(CCNS(=O)(=O)c4ccccc4)n3n2)c1,i
Cc1ccc(CN2CCC3(Cc4ccccc4NC3=O)C2)cc1 (stereo not drawn),8.91µM
CC1(c2ccccc2)N(Cc2ncccn2)C(=O)OC12CCN(C(=O)Cc1ccc(Cl)cc1)CC2 (stereo not drawn),13µM
CCc1ccc(CN2CC3ON=C(C(=O)O)C3C2)cc1 (stereo not drawn),i
CC1=C[C@@H](CNC(=O)CCC(=O)O)[C@H](C(C)C)C[C@H]1Cc1nc2ccc(C)cc2[nH]1,i
O=C(O)CCC(=O)N1Cc2ccccc2CC2(CCCN(Cc3ccncc3)C2)C1 (stereo not drawn),i
CC1Oc2ccc(NC(=O)Cc3ccc(F)cc3)cc2CN(Cc2ccc(Cl)cc2)C1=O (stereo not drawn),10µM
Cc1ccc(C(=O)NC(C(=O)N2CCCC2)C2CCN(C(=O)c3ccc(F)cc3)CC2)cc1 (stereo not drawn),i
COc1cccc(-c2nn(C)c3sc(C(=O)NCc4ccc(C)cc4)cc23)c1,i
Cc1cc(C2CCCN2C(=O)c2cc(F)ccc2F)on1 (stereo not drawn),i
COc1cc(C2c3c(-c4ccc(C)cc4)n[nH]c3C(=O)N2c2ccc(F)cc2)ccc1O (stereo not drawn),i
C=CCNC(=O)c1ccc(-c2nnc3ccc(NC(=O)C4CCC4)cn23)cc1,3.2µM
COc1cccc(S(=O)(=O)N2CCC(c3noc(-c4cccnc4)n3)C2)c1 (stereo not drawn),i[5.79 µM]
Cc1ncsc1C1N(C2CCN(C(=O)C3CCC3)CC2)C(=O)C12CCCC2 (stereo not drawn),i
COc1ccc(NC(=O)c2nc(C(O)c3ccccc3)oc2C)cn1 (stereo not drawn),i
